Assay results taken from PubChem BioAssay (NCI).
The panel holds about 83,000 compounds, 20% with a hit somewhere; the sample as a whole holds those more often.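 Method: cells in 96-well plates; compound added at one concentration; 48 h incubation; percent growth measured; values under 10 scored active.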 Values without a mark were called inactive. The source made the active and inactive calls.

Legend:
Assay in all cases: NCI-60 one-dose screen, 48 h (100 = growth as untreated, 0 = no growth, -100 = all killed)
Settings in all cases: 10 µM unless noted
[1] = test system: NCI-H23 lung
[2] = test system: NCI-H226 lung
[3] = test system: NCI-H322M lung
[4] = test system: HOP-62 NSCLC
[5] = test system: NCI-H460 lung
[6] = test system: HOP-92 NSCLC
[7] = test system: NCI-H522 lung
[8] = test system: A549/ATCC NSCLC
[9] = test system: 786-0 renal
[10] = test system: COLO 205 colon

| SMILES | growth [1] | growth [2] | growth [3] | growth [4] | growth [5] | growth [6] | growth [7] | growth [8] | growth [9] | growth [10] |
| --- | --- | --- | --- | --- | --- | --- | --- | --- | --- | --- |
| COc1ccc(-c2cc(-c3ccccc3)nc(N3CCN(CCNc4ccnc5cc(Cl)ccc45)CC3)n2)cc1 | 14.8% | 67.5% | 88% | 94.8% | -68.6% (active) | -34.3% (active) | 2.04% (active) | -16% (active) | -94.6% (active) | -69.1% (active) |
| CN1CCN(Cc2ccc(NC(=O)c3cncc(C#Cc4cnc(N)c5ncccc45)c3)cc2C(F)(F)F)CC1 | 22.2% | 7.14% (active) | 25.1% | -5.02% (active) | -35.5% (active) | 7.16% (active) | 9.75% (active) | 10.6% | -82.3% (active) | -55.2% (active) |
| C[C@H](CCCC(=O)NCC#CCN1CCN(C)CC1)[C@H]1CC[C@H]2[C@@H]3CC[C@@H]4CC(=O)CC[C@]4(C)[C@H]3CC[C@]12C | 87.7% | 103% | 97.7% | 96.2% | 96% | 73.7% | 102% | 95.7% | 97% | 95.1% |
| Cc1ccc(S(=O)(=O)Oc2ccc3sc4cccc(NCCN(C)C)c4c(=O)c3c2)cc1 | -93.5% (active) | -71.9% (active) | -88.1% (active) | -89.6% (active) | -92.7% (active) | -77.4% (active) | -81.7% (active) | -74.1% (active) | -85.7% (active) | -83.8% (active) |
| C/C(=N\O)[C@@H]1CC[C@]2(CO)CC[C@]3(C)[C@H](CC[C@@H]4[C@@]5(C)CCCNC(C)(C)[C@@H]5CC[C@]43C)[C@@H]12 | 89.6% | 92.6% | 94.2% | 90% | 72.6% | 65.6% | 90% | 76.6% | 92.3% | 81% |
| COc1ccc(-c2nc3c(N)c(CO)cnc3s2)cc1 | 86.7% | 41.6% | 76% | 100% | 97.6% | 77% | 92.1% | 91.7% | 95% | 104% |
| O=S(=O)(Oc1ccc(Br)cc1)c1ccc(Cl)cc1 | 89.4% | 100% | 97.3% | 105% | 110% | 102% | 97.4% | 101% | 89.2% | 108% |
| Cc1nc2ccccc2c(/C=C/c2ccccc2)c1C(=O)/C=C/c1ccccc1 | 28.7% | 65.1% | 43.8% | 6.52% (active) | -20.8% (active) | 79.6% | 15.9% | 23.2% | 31.5% | 15.7% |
| C/C(=N\O)c1ccc(NC(=O)CSc2nnc(-c3cc(-c4ccc(S(C)(=O)=O)cc4)nc4ccccc34)n2-c2ccccc2)cc1 | 99.2% | 90.3% | 91.7% | 98.7% | 90.4% | 80.7% | 82.2% | 81.3% | 93.9% | 102% |
| Cc1ccccc1Nc1cc(O)c2c(=O)cc(-c3ccccc3)oc2c1 | 45.5% | 57.8% | 70.5% | 49.4% | 8.06% (active) | 86.7% | 36% | 35.2% | 43.5% | 61.8% |
| CCN1CCN(CC(=O)Nc2ccc(-c3cn4c(n3)sc3cc(Oc5ccnc(C(=O)NC)c5)ccc34)cc2)CC1 | 97.1% | 105% | 75.9% | 66.1% | 48.7% | 54.6% | 83.7% | 78.2% | 75.3% | 51.8% |
| Cc1ccc(S(=O)(=O)OCCCOS(=O)(=O)c2ccc(C)cc2)cc1 | 105% | 107% | 92.3% | 113% | 96.5% | 77.4% | 89% | 93.4% | 90.8% | 110% |
| COC(=O)c1c2c(n3ccccc13)C(=O)c1ccccc1C2=O | 44.9% | 73.8% | 23.5% | 68.7% | 1.15% (active) | 77.8% | 54.4% | -49.1% (active) | 71.5% | 28.1% |
| O=C1c2cccc3cccc(c23)C(=O)N1C/C=C/c1ccc2c3c(cccc13)C(=O)N(CCO)C2=O | 69.6% | 58.3% | 62.9% | 70.6% | 72.6% | 2.53% (active) | 89.2% | 81.2% | 84.4% | 68.3% |
| CSC1=Nc2c(c(C)c(-c3ccccc3)n2CCCC(=O)O)C2=NC(=O)C[C@H](C)N12 | 105% | 110% | 102% | 89.7% | 102% | 94.3% | 93% | 101% | 102% | 119% |
| CCCn1nc(C(=O)N(C)Cc2ccccc2)c2c1CCC(N1CCc3ccccc31)C2 (stereo not given) | 97.9% | 97.9% | 101% | 103% | 112% | 90.7% | 86.5% | 93% | 95.2% | 117% |
| Clc1ccc(-c2cc(-c3ccccc3)nc(NCCNc3ccnc4cc(Cl)ccc34)n2)cc1 | 74.3% | 78.5% | 44.6% | 81.2% | -51.6% (active) | 31.8% | -35.9% (active) | 36.3% | -90.9% (active) | -81.2% (active) |
| O=C(/C=C/c1ccccc1)c1ccc(Nc2nc(Nc3ccc(F)cc3)nc(Nc3ccc(Cl)cc3)n2)cc1 | 83.9% | 96.1% | 94.5% | 102% | 82.1% | 48.1% | 87.6% | 112% | 86.8% | 70.6% |
| CCSc1oc(C)nc1[P+](c1ccccc1)(c1ccccc1)c1ccccc1 | 20.6% | 57.9% | 77% | 21.3% | 16.8% | 25.3% | 24.8% | 23.2% | 56.6% | -7.48% (active) |
| CC1=C2[C@@H](CC1)[C@]1(C)O[C@@](C3CCCCC3)(C[C@H]1OC(=O)CO)[C@H]2OC(=O)/C=C/c1ccccc1 | 93.6% | 76.5% | 94.6% | 91% | 75.8% | 44.3% | 68% | 63.1% | 55.9% | 93.8% |
| O=C(Nc1ccc(Br)cc1)C1=NCCCCN1 | 85.1% | 93.1% | 98.1% | 74.7% | 89.5% | 102% | 82.9% | 90.5% | 96.2% | 110% |
| COc1ccc(CCN2C(=O)/C(=C/c3ccc(C4Oc5ccccc5C5CC(c6ccccc6)=NN54)cc3)SC2=S)cc1 (stereo not given) | 100% | 105% | 108% | 98.1% | 110% | 111% | 96% | 108% | 106% | 107% |
| CC1=CC(c2ccco2)=C2C(N)=NNC2N1 (stereo not given) | 97.6% | 95.7% | 92.6% | 88.8% | 100% | 77.8% | 95.2% | 101% | 97.6% | 116% |
| C#Cc1cccc(Nc2nc(C)nc3cc(NC(=O)CCl)ccc23)c1 | -55.6% (active) | -28.1% (active) | -31.3% (active) | -84.2% (active) | -64.1% (active) | -82% (active) | -77.5% (active) | 5.92% (active) | -72.5% (active) | -78.6% (active) |
| COC(=O)c1c2c(c(C)[n+]([O-])c1C)C(=O)C(NCc1ccc(OC)cc1)=CC2=O | 27.5% | 81.7% | 6.55% (active) | 47.7% | 10.2% | 36.9% | -5.69% (active) | 4.4% (active) | 54.2% | -45.2% (active) |
| N=C(N)c1ccc(-c2ccc(-c3ccccc3)s2)cc1 | 85.5% | 103% | 49.2% | 74.6% | -16.6% (active) | 73.2% | -26.5% (active) | 60.1% | 78.8% | -42.9% (active) |
